The record followed here is PubChem BioAssay (NCATS).

SMILES strings stand for the structures. Where “and” joins values, the source holds several entries; their conditions need not be identical. Equal values may be shown once. Records with an inconclusive call do not appear. Where a call stands in place of a potency, no number is given. Some structures have more than one record in an assay (separate samples or runs), and their calls can disagree. Calls of active or inactive are those of the source. Calls come from the whole dose curve; as a rule, active = well fitted inhibition curve with a large enough effect; inconclusive = small, poorly fitted or top-dose-only effect; inactive = flat fitted curve, though single readings scatter.
Potency is the fitted concentration of half-maximal effect.

This experiment relates to HaCat. The experiment in a line: Cytotoxic Profiling of Annotated Libraries Using Quantitative High-Throughput Screening (AID 1296008). Note: nearly all actives have a fitted effect of over 60% in size. Particulars: Five cell lines viability, CellTiter-Glo ATP luminescence, 48-72 h; max response: active compounds read low. In outline:
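Cells exposed to compounds for 48 or 72 hr at 37 degrees Celsius. Viability read as ATP-coupled luminescence with CellTiter-Glo after 10 min at room temperature.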
Consider `COc1ccc(C2C(=O)c3ccccc3C2=O)cc1`, for which the outcome was inactive.

Regarding `Cc1c(N(C)CS(=O)(=O)O)c(=O)n(-c2ccccc2)n1C`, the outcome was inactive.

Turning to `OC[C@H]1O[C@H](O[C@]2(CCl)O[C@H](CCl)[C@@H](O)[C@@H]2O)[C@H](O)[C@@H](O)[C@H]1Cl`, the max response is -7.79% (inactive) and -6.26% (inactive).

`C[C@H](CCC(=O)O)[C@H]1CC[C@H]2[C@@H]3C(=O)C[C@@H]4CC(=O)CC[C@]4(C)[C@H]3CC(=O)[C@]12C`: the outcome was inactive.

Consider `Cc1cc(O)c(C(C)C)cc1Cl`, for which the compound was called inactive.

On to `O=C1c2ccccc2C(=O)C1c1ccccc1`, for which the compound was called inactive.

`Cc1ncc(CSSCc2cnc(C)c(O)c2CO)c(CO)c1O`: the compound was classed as inactive.

On to `NC[C@H]1O[C@H](O[C@H]2[C@H](O)[C@@H](O[C@H]3O[C@H](CO)[C@@H](O)[C@H](N)[C@H]3O)[C@H](N)C[C@@H]2N)[C@H](N)[C@@H](O)[C@@H]1O`, for which the outcome was inactive.

In the case of `Cc1ccc(Nc2c(F)cccc2Cl)c(CC(=O)O)c1`, the result was inactive.

Regarding `CC(=O)O[C@]1(C(C)=O)CC[C@H]2[C@@H]3C[C@H](C)C4=CC(=O)CC[C@]4(C)[C@H]3CC[C@@]21C`, the max response was -32.7% (inactive) and 2.19% (inactive).

Regarding `CC(=O)OCC(=O)[C@@]1(O)[C@H](C)C[C@H]2[C@@H]3CCC4=CC(=O)C=C[C@]4(C)[C@@]3(F)[C@@H](O)C[C@@]21C`, the max response was -3.13% (inactive) and -0.939% (inactive).

Take `CC(=O)N(O)CCCCCNC(=O)CCC(=O)N(O)CCCCCNC(=O)CCC(=O)N(O)CCCCCN`: the Potency is 1320 nM (active) and the max response was -20.9% (inactive).
